We go through eight compounds from PubChem BioAssay AID1493 (National Center for Advancing Translational Sciences (NCATS), 2009).

Several values for one entry are separate records, joined by “and”; a condition that tells them apart may be missing. Identical values can stand only once. Results filed as inconclusive are left out. Activity calls are given as the source filed them.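 How the source made its calls: active means compound pushes the radio-tagged natural neuropeptide S off its receptor in a binding test; inconclusive means any compound that did not displace the tagged ligand; inactive means never assigned.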

Chain of Neuropeptide S receptor (Homo sapiens) (Q6W5P4 whole entry, looked up): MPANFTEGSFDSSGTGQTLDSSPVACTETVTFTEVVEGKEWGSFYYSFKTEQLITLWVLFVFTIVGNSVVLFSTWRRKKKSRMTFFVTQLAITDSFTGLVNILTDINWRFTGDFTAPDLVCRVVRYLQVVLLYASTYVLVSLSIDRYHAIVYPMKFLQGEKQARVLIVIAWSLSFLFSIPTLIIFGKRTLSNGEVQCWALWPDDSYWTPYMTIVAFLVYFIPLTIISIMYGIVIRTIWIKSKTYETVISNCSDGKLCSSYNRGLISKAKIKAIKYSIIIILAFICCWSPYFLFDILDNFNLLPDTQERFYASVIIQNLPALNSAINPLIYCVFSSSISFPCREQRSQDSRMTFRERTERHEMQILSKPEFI

The assay addresses Neuropeptide S receptor (Homo sapiens) (UniProt Q6W5P4). Put plainly: Confirmation Concentration-Response Assay for Antagonists of the Neuropeptide S Receptor: Radioligand Displacement. As to conditions: CHO-hNPSR cells, [125I]Y10-NPS displacement, 1.5 h. The source says:
NIH Chemical Genomics Center [NCGC] NIH Molecular Libraries Probe Production centers Network [MLPCN] MLPCN Grant: X01-DA026210-01 Assay Submitter (PI): Heilig, Markus Alexander NCGC Assay Overview: Neuropeptide S receptor (NPSR), previously known as GPR154, is a recently de-orphanized G protein coupled receptor. Its endogenous ligand is the 20 amino acids peptide Neuropeptide S (NPS). […] NPS and its receptor are found in various tissues. Specifically they are highly expressed in brain areas that have been implicated in modulation of arousal, stress and anxiety. Central administration of NPS in mice produces an unusual profile of activity by inducing wakefulness and arousal, while at the same time suppressing anxiety. Therefore, NPSR may represent a novel drug target for the treatment of sleep and anxiety disorders. As one method of confirming the specific activity of compounds active in the primary screen (AID 1461), we developed an assay to measure the displacement of radio-labeled native ligand, NPS, from its receptor in vitro.
The assay was carried out as described (Xu et al. (2004) Neuron, 43: 487-497) with minor modification. Y10-NPS labeled with 125I was bought from NEN Perkin Elmer (Boston, MA). CHO cells stably expressing human NPSR were seeded into 24-well plates and cultured until reaching 90-95% confluency. Cells were washed with 1ml PBS once and then incubated with radioligand with or without compounds or in DMEM medium containing 0.1% bovine serum albumin at 20C for 1.5 hr. Increasing concentrations of compounds or unlabeled human NPS were used to compete with 0.15 nM [125I] Y10-NPS. Nonspecific binding was determined in the presence of 1 uM unlabeled human NPS. Cells were washed twice with cold PBS and lysed with 1 N NaOH. Bound radioactivity was counted in a liquid scintillation counter.
Background: Loss of bound radioactivity is the signal in a displacement assay; it reports binding, not function.
`N=c1c2c(ccn1-c1ccccc1)Oc1ccc3ccccc3c1C2c1ccccc1` (stereo not drawn): the Potency is 367 nM (active). Then `O=C1OC(c2ccccc2)(c2ccccc2)N2CCN(C(=O)NCc3ccc(F)cc3)CC12` (stereo not drawn), with 5.62 nM (active); and `CCOC(=O)CC(=O)Nc1ncnc2c1C(c1ccccc1)c1c(ccc3ccccc13)O2` (stereo not drawn), with 616 nM (active); and `COc1cccc(C2c3c(ncn(CCN4CCOCC4)c3=N)Oc3ccc4ccccc4c32)c1` (stereo not drawn), with 439 nM (active). Then `N#CC1=C(NC=NCc2ccccc2)Oc2ccc3ccccc3c2C1c1ccccc1` (stereo not drawn), with 321 nM (active).

As to `CCOC(=O)C1CCCN(c2ncnc3c2oc2ccccc23)C1` (stereo not drawn), the Potency was 26400 nM (active). As for `COc1ccc(C2c3c(ncn(CCN4CCOCC4)c3=N)Oc3ccc4ccccc4c32)cc1OC` (stereo not drawn), the Potency is 256 nM (active) and 190 nM (active). Then `COc1cccc(C2c3c(ncn(-c4ccccc4)c3=N)Oc3ccc4ccccc4c32)c1` (stereo not drawn), with 266 nM (active).
